Bioassay records: PubChem, National Center for Advancing Translational Sciences (NCATS)
This is a sample that favours compounds with a hit; in the whole collection about 12% have one here.
BAZ2B inh – qHTS Assay for Inhibitors of BAZ2B; Bromodomain adjacent to zinc finger domain protein 2B (Homo sapiens), Q9UIF8; AlphaScreen BAZ2B-H3K14Ac peptide displacement; Potency, µM (titrated, usually from 114 µM), for the others: top-dose activity change, negative = inhibition, most hits filed as inhibitors; 360,000 tested, 4.4% active; further: on the % scale 0 is the no-effect control and ±100 the full control effect; nearly all actives have a fitted effect of over 60% in size
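Protein-peptide AlphaScreen: BAZ2B 50 nM, b-H3K14Ac 50 nM, 1x PBS pH 7.4 + 0.01% Tween-20. Preincubation 30 min RT; cpd 30 min RT (top 110 uM); beads 20 min RT, light-protected.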
Sfp inh – qHTS Assay for Inhibitors of Bacillus subtilis Sfp phosphopantetheinyl transferase (PPTase) | 4'-phosphopantetheinyl transferase ffp (Bacillus subtilis), Q9F4F7 | Biochemical Sfp PPTase activity, qHTS | Potency, µM, for the others: largest response in the series, negative = inhibition, most hits filed as inhibitors | 310,000 tested, 3.5% active | AID 1490, 2009;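 further: the enzyme is Sfp with the accession as filed and its product quenches rhodamine fluorescence; 0% = enzyme reaction without inhibitor and -100% = no enzyme wells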
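Fluorescence-quenching assay: 15 nM Sfp-PPTase preincubated 15 min at room temperature with compound, then 5 uM rhodamine-CoA and 12.5 uM BHQ-2-labelled YbbR peptide added. Fluorescence (ex 525/em 598 nm) read at start and after 30 min; difference gives rate.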
JMJD2A Tudor – qHTS Assay for Inhibitors of JMJD2A-Tudor Domain; AlphaScreen JMJD2A-Tudor / H3K4me3 peptide binding; 390,000 tested, 4.4% active; Potency, µM (doses to about 114 µM), for inactives: at the highest dose activity change, negative = inhibition, most hits filed as inhibitors; further: on the % scale 0 is the no-effect control and ±100 the full control effect; nearly all actives have a fitted effect of over 50% in size
HP1b binding inh – HTS for Inhibitors of HP1-beta Chromodomain Interactions with Methylated Histone Tails | Chromobox protein homolog 1 (Homo sapiens), P83916 | AlphaScreen HP1-beta / biotin-H3K9me3 peptide binding | Potency, µM (doses to about 114 µM), without a hit: at the highest dose activity change, negative = inhibition, actives largely listed as inhibitors | 390,000 tested, 0.56% active | AID 540317, 2011; further: nearly all actives have a fitted effect of over 70% in size
Target sequence (P83916 whole entry, looked up): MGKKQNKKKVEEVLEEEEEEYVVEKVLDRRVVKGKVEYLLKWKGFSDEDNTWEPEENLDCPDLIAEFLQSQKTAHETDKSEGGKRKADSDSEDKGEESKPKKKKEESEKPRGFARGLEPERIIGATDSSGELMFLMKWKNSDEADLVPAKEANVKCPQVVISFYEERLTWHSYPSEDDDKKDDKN
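HP1-beta protein (50 nM final) preincubated 30 min at room temperature with biotinylated H3(1-18)K9me3 peptide (50 nM) in PBS pH 7.4, 0.01% Tween-20, then compound added for 30 min. AlphaScreen streptavidin donor/nickel chelate acceptor beads (10 ug/mL final), 30 min dark, luminescence read.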
L3MBTL1 block – qHTS Assay for the Inhibitors of L3MBTL1. Lethal(3)malignant brain tumor-like protein 1 (Homo sapiens), Q9Y468. AlphaScreen L3MBTL1–H3K9me1 peptide binding. Potency, µM (top dose mostly 57.1 µM), for the others: at the highest dose activity, negative = inhibition, most hits filed as inhibitors. 230,000 tested, 0.66% active; further: on the % scale 0 is the no-effect control and ±100 the full control effect; nearly all actives have a fitted effect of over 60% in size
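AlphaScreen assay: L3MBTL1 (50 nM final) was preincubated 30 min at room temperature with biotinylated H3(1-15)K9me1 peptide (75 nM final), then 30 min with library compounds; streptavidin donor and nickel chelate acceptor beads (10 ug/mL final) added, 30 min dark.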
G9a inh – qHTS Assay for Inhibitors of Histone Lysine Methyltransferase G9a; G9a H3K9 monomethylation, AlphaScreen, 2 h; Potency, µM (doses to about 102 µM), for the others: at the highest dose activity, negative = inhibition, usual class: inhibitors; 350,000 tested, 8.8% active; Histone-lysine N-methyltransferase EHMT2 (Homo sapiens), Q96KQ7; AID 504332, 2011; further: on the % scale 0 is the no-effect control and ±100 the full control effect; nearly all actives have a fitted effect of over 75% in size
Target sequence (Q96KQ7 913-1193 limits assumed): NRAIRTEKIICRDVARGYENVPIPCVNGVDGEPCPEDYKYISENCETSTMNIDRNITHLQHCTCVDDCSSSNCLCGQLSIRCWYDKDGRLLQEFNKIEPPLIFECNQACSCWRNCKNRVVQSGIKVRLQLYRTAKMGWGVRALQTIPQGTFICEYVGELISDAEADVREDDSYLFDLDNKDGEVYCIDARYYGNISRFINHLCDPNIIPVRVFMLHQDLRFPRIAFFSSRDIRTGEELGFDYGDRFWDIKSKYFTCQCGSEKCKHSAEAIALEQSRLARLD
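AlphaScreen detection with an anti-monomethyl H3K9 antibody quantified product after a 2 h room-temperature reaction containing 500 nM biotinylated H3K9 peptide, 20 µM SAM and 20 nM enzyme, which had been preincubated 15 min with compound.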
* hit, by the source's call; u = inconclusive; x = not tested or not shown; [ ] = remark or other dose. The call rests on the fitted dose curve; in most records, active means well fitted curve in the direction sought with a large enough effect; inconclusive means small, poorly fitted or top-dose-only effect, or another doubt; inactive means no such curve, though single readings can be large; an effect the other way counts as inactive or inconclusive. Potency means the concentration at half of the fitted maximal effect.

SMILES	BAZ2B inh	Sfp inh	JMJD2A Tudor	HP1b binding inh	L3MBTL1 block	G9a inh
COC(=O)c1ccc2nc(NC(=O)C3CC3)sc2c1	-20%	-12%	-9%	13%[57 µM]	x	6%
O=C(N/N=C/c1cccc(OCc2ccccc2)c1)c1cccs1	6%	-19%	18%	25%	-5%	4%
O=C(Cc1ccccc1)NNc1c2ccccc2nc2ccccc12	u	2%	-19%	10%	-22%	-26%
CCOC(=O)c1c(NC(=O)c2cc(-c3ccc(Cl)s3)nc3ccccc23)sc(C(N)=O)c1C	-1%	4%	-8%	38%	-12%	-5%[59 µM]
C=CCNC(=S)N1CCN(c2ncc3c(=O)c(C(=O)O)cn(CC)c3n2)CC1	-38%	11%	50µM*	22%	3%	x
C=CCn1c(SCCOC)nc2c1c(=O)[nH]c(=O)n2C	-4%	u	-11%	1%	x	40µM*
COc1ccccc1NC(=O)Cc1ccsc1	-2%	5%	-4%	47%	x	5%
Cc1ccc(S(=O)(=O)c2nc(-c3cccs3)oc2SCC(N)=O)cc1	2%	-4%	-26%	27%	-9%	u
Cc1ccc(-n2ccn(CC(=O)c3ccc(F)cc3)c(=O)c2=O)cc1C	-10%	x	-7%	27%	x	-37%[59 µM]
Cn1c(SCc2ccccc2)nc2c1c(=O)[nH]c(=O)n2C	11%	7%	-5%	46%	x	-20%
CCN(Cc1ccccc1)C(=O)C1CCN(Cc2sccc2C)CC1	-37%	-1%	2.8µM*	u	-6%	8.9µM*
O=C1CN(S(=O)(=O)c2ccc3c(c2)OCCO3)CCN1S(=O)(=O)c1c(F)cccc1F	x	x	-16%	x	x	x
Cc1ccc(-n2c(N)c(-c3nc4ccccc4n3C)sc2=S)cc1	u	-66%	u	u	-3%	3.5µM*
Cc1ccc(CCNC(=O)c2ccc3c(c2)N(Cc2ccccc2F)C(=O)c2ccccc2S3=O)cc1 (centres undefined)	-13%	x	-4%	31%	x	-1%[59 µM]
C/C(=N\Nc1nc(-c2ccccc2)cs1)c1cccs1	40µM*	56µM*	u	-31%	-22%	5µM*
Cc1c(CC(=O)NCCc2ccccc2F)c(=O)oc2c(C)c3occ(C(C)(C)C)c3cc12	-2%	x	-8%	30%	x	5%[59 µM]
Cc1cc(C=C(C#N)C#N)c(C)n1-c1ccccc1	-4%	2%	-14%	11%	0%	-50%
COc1cccc(CNCCO)c1OCc1ccccc1	-5%	-15%	-11%	17%	65%	-9%[59 µM]
CCn1cc(S(=O)(=O)c2ccccc2)c(=O)c2cc(F)c(N3CCCCCC3)cc21	3%	x	-16%	39%	x	4%[59 µM]
CCC[n+]1cn(/C(C(=S)Nc2cccc(Cl)c2C)=C(/[O-])c2ccc(OC)c(OC)c2)c2ccccc21	u	3%	u	-19%	-17%	40µM*
CCOc1ccc(C(=O)Nc2ccccc2NC(C)=O)cc1OCC	-3%	-2%	-15%	21%	8%	-2%
CCCc1nnc(NC(=O)c2nc(S(=O)(=O)Cc3ccc(C)cc3)ncc2Cl)s1	-20%	-14%	-16%	55%	x	13µM*
Cc1cc(=S)nc(-c2ccccn2)[nH]1	u	35µM*	u	-3%	-7%	u
CC(Sc1ccsc1[N+](=O)[O-])C(=O)NCc1ccco1 (centres undefined)	-29%	50µM*	-32%	9%	x	u
O=c1c2c3c(sc2n(CCN2CCOCC2)c(=O)n1Cc1ccco1)CCCCC3	4%	45µM*	89µM*	-20%	-3%	-32%
SMILES	BAZ2B inh	Sfp inh	JMJD2A Tudor	HP1b binding inh	L3MBTL1 block	G9a inh
O=C(O)C1=C(C2CCCCC2)C(=O)c2ccccc21	x	x	-14%	15%	x	x
O=C(NNC(=S)NCc1ccc(Cl)cc1)c1ccc(Br)o1	-9%	3%	-32%	13%	-19%	x
Cc1c2cnn(CC(=O)NCc3ccc(F)cc3)c(=O)c2c(C)n1Cc1cccc(Cl)c1	4%	x	-13%	9%	x	-5%[59 µM]
COc1cc(C2C(C#N)=C(N)Oc3c2c(-c2ccccc2)nn3-c2ccccc2)cc(OC)c1OC (centres undefined)	45µM*	19%	u	-2%	-16%	u
O=C1c2ccccc2C(=O)N1CCCc1nc(-c2ccccn2)no1	u	-16%	79µM*	-14%	3%	22%[59 µM]
COc1ccccc1-c1nnc2n1N=C(c1ccc(O)c(O)c1)CS2	50µM*	-20%	u	-2%	-29%	u
Cc1ccc(C(=O)NCc2cccc(C(F)(F)F)c2)cc1S(=O)(=O)N1CCCCC1	8%	x	8%	28%	4%	6%
N#CN=c1snc(-c2ccccc2Cl)n1-c1ccc(F)cc1	x	x	-6%[57.1 µM]	9%[57 µM]	x	x
Oc1ccc(C(=S)N2CCN(Cc3ccccc3)CC2)cc1	-25%	16µM*	u	u	x	2.2µM*
COc1cc(CNC(C)c2ccccc2)cc(Cl)c1OCC(=O)Nc1ccccc1 (centres undefined)	-35%	56µM*	3%	45%	2%[2.29 µM]	u
NC(N)=Nc1nc(-c2ccccc2)c2ccccc2n1	-14%	50µM*	-16%	35%	-4%	-24%
Cc1ccc(S(=O)(=O)c2nnn3c2nc(NC(C)C)c2cc(Cl)ccc23)cc1C	4%	x	0%	20%	x	-2%[59 µM]
COCCn1c(CNC(=O)c2cc([N+](=O)[O-])ccc2Cl)nc2cccnc21	-1%	x	-20%	15%[57 µM]	x	1%[59 µM]
